In article PMC7819943, “Rice protein-binding microarrays: a tool to detect cis-acting elements near promoter regions in rice”:
The full ranking holds about 68,000 sequences; the median of “fluorescence intensity (a.u.)” is about 9,100, and the highest 2% start at about 16,000. Many of the other results were omitted from the sample, so the highest values are more common in it than they were.

target: OsWRKY34 (Oryza sativa, UniProt Q0JBA9 1-250); assay: protein-binding microarray (RPBM); PBS, 2% BSA, 51.3 ng/ul salmon testes DNA, 50 uM zinc acetate, 200 nM TF, 25 C, 1 h; high values mean tight binding; conditions: protein: recombinant; tags: N-terminal polyhistidine and DsRed monomer fusion (pET32a); label: CyDye5-dUTP incorporated in the synthesized complementary strand; 3' TTTTT single-stranded linker to array surface; dsDNA, one strand shown
Sequence (Q0JBA9 entry or part of it): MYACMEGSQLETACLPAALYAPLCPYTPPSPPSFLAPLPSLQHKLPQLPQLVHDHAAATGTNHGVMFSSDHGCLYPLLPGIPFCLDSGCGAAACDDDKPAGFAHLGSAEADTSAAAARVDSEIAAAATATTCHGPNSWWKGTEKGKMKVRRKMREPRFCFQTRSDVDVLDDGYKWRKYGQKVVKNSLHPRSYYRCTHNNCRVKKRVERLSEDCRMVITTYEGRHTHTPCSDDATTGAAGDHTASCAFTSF
How it was run: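 Per-feature fluorescence intensity (arbitrary units), read on an Axon 4000B scanner, is the binding signal. Transcription factors carrying an N-terminal polyhistidine tag and DsRed fusion were expressed in E. coli BL21-CodonPlus and purified on Ni–NTA. A custom Agilent array, made double-stranded by primer extension with Cy5-dUTP and blocked with 2% BSA, was incubated with 200 nM protein in PBS, 2% BSA, salmon testes DNA and 50 µM zinc acetate at 25 °C for 1 h and then washed.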

Sequence	binding signal
GCTACCATCGTCACCGCCTCAACCAAGCTACCCGTGTCTCCGGAGTCACCTAGTGCAG	10400 fluorescence intensity (a.u.)
CCTCCGCTCCTAAATATTTGACACCGCTGACTTTTTAAAACGGAGTCACCTAGTGCAG	11100 fluorescence intensity (a.u.)
CTTGATTACCCCGTAGTCAGGTTTGTATGACTAAGCAACCCGGAGTCACCTAGTGCAG	8980 fluorescence intensity (a.u.)
ACCTAATATTTCCCGTGTTCTCTTCTACGAAAACGTATTTCGGAGTCACCTAGTGCAG	10500 fluorescence intensity (a.u.)
ACATGGGCTGGGCTGGGCTGGGCTCTTCTTCCTTTTTGTTCGGAGTCACCTAGTGCAG	21900 fluorescence intensity (a.u.)
TTTCTTTTTCTTGGTTTTTTTTTGTCTTTTCTTCTTTTTCCGGAGTCACCTAGTGCAG	18200 fluorescence intensity (a.u.)
GTAGGAGGAGGAGGAGGAGGTGGTGGTGGTGGTGGTGATGCGGAGTCACCTAGTGCAG	15100 fluorescence intensity (a.u.)
GCAACACCTCCCCTGTTCTTGCTCTGTTTCCTCACTCTGTCGGAGTCACCTAGTGCAG	10200 fluorescence intensity (a.u.)
TCTATATTGCTATTTTCATTTTAAAACTATTTCTTGCCACCGGAGTCACCTAGTGCAG	10300 fluorescence intensity (a.u.)
GTTCTGACTGTTGTGTTGTGGGTGTTTGGTTTATGAGCAGCGGAGTCACCTAGTGCAG	8430 fluorescence intensity (a.u.)
GACCGCTTCACCCGCCCAATCAAAACCGTCCATCCATCCCCGGAGTCACCTAGTGCAG	10300 fluorescence intensity (a.u.)
CGGGGAGTCGTTGCTGTTCTTGTTCTTGGTCGAGGTTGAGCGGAGTCACCTAGTGCAG	14500 fluorescence intensity (a.u.)
ATTGTTCATTTGTCGTTCCATTACATGTAACTTCACTTCACGGAGTCACCTAGTGCAG	17000 fluorescence intensity (a.u.)
GTTTGCATGTTAAGCTTTAGGATTTGGTGGGTTATAATTTCGGAGTCACCTAGTGCAG	10800 fluorescence intensity (a.u.)
CTTTGCATCTCTTCTTTTCTTTCTTTTTTTTTTCTTTTCTCGGAGTCACCTAGTGCAG	12100 fluorescence intensity (a.u.)
CATGCCAATCATAAATAATGACATATTGGTTGACTTTTTGCGGAGTCACCTAGTGCAG	11000 fluorescence intensity (a.u.)
AACGCGTGTATTTCTATGCTTTTGATATTGATCTTGCATCCGGAGTCACCTAGTGCAG	8230 fluorescence intensity (a.u.)
AAGCGATCGGGGCGGCGGAGGAGGTGGGTGGGAGGGAGGGCGGAGTCACCTAGTGCAG	30200 fluorescence intensity (a.u.)
CTCCTGCCTGGGTTTGGTTTGGTTTGGCTTTGCTTCTTCCCGGAGTCACCTAGTGCAG	36800 fluorescence intensity (a.u.)
CCAAGACCGCACCCGTATAAAGCCGCAGACCTCTCTCTCCCGGAGTCACCTAGTGCAG	10100 fluorescence intensity (a.u.)

Sequence	binding signal
CTTTTGACTGCCACAGTGTGTTAGGTATATGTTTGTTTCACGGAGTCACCTAGTGCAG	11700 fluorescence intensity (a.u.)
GCAATACACCTGATTTGATACTTCTTCCGATATAATACTCCGGAGTCACCTAGTGCAG	8900 fluorescence intensity (a.u.)
GCCGCCATCGTTCCTGTTCGCCGCCCGTTGTCCTTCCAATCGGAGTCACCTAGTGCAG	13000 fluorescence intensity (a.u.)
GGGGCGCCGCCGTTCGTCCTGCTGCTTCCGCCGCATCCTGCGGAGTCACCTAGTGCAG	9650 fluorescence intensity (a.u.)
CACCTCGCGCCGCGCCCCATCCTTATCGTCATGACACGCCCGGAGTCACCTAGTGCAG	8810 fluorescence intensity (a.u.)
TCTACGAGGGTTTTTGCGCTTTTGTTGCTCTCCGCTCCGCCGGAGTCACCTAGTGCAG	8160 fluorescence intensity (a.u.)
TCCTGTTTAAAGTTTTTTTTTGTGATTTTTAGATAAAAAACGGAGTCACCTAGTGCAG	9030 fluorescence intensity (a.u.)
ACTGTTTATAGGGTAGGGGTAAGGTTGTGTTCATATAGGTCGGAGTCACCTAGTGCAG	11700 fluorescence intensity (a.u.)
TCATCATGTGACCGACCACCGCATCCTCAGTTGACCCAGTCGGAGTCACCTAGTGCAG	8640 fluorescence intensity (a.u.)
AATTTTCCGTTTCTCCTTTTCTTGCTTTGTTTTTTCCTTGCGGAGTCACCTAGTGCAG	15200 fluorescence intensity (a.u.)
TCCGGTTGTTTGCCGTGGCACTTCCTTTCTCCCTATTGGCCGGAGTCACCTAGTGCAG	8260 fluorescence intensity (a.u.)
ATTCCTCCGCCACAACACCACGCTGACCACAGTCCACCGTCGGAGTCACCTAGTGCAG	8360 fluorescence intensity (a.u.)
ACATCCCCGACCCGCCCCGCCTCACCGGTCATTCGCAGCCCGGAGTCACCTAGTGCAG	9440 fluorescence intensity (a.u.)
TCCACACACCCCGCTTGCTAACCAACCGTGACACGCAACCCGGAGTCACCTAGTGCAG	10100 fluorescence intensity (a.u.)
AAGCGCCTGGTAGCGGAGAGTGGGAAAGAGCTGGCTGGCGCGGAGTCACCTAGTGCAG	60400 fluorescence intensity (a.u.)
TGATACTTGGCAGGCGTCGTCTCCAAATACCTGACCACTTCGGAGTCACCTAGTGCAG	8290 fluorescence intensity (a.u.)
GTCCAGTGGACCAACCGGGTCACGGTCTCACGTGCCAAAGCGGAGTCACCTAGTGCAG	8710 fluorescence intensity (a.u.)
TGTGAGGTGGGGTCGGGGTGGAAGTGGGTGAGGAGGGGTGCGGAGTCACCTAGTGCAG	21700 fluorescence intensity (a.u.)
AGGAGGTGTTGTTTCTTGCGATCTTGGGTTGATTGATATGCGGAGTCACCTAGTGCAG	8460 fluorescence intensity (a.u.)
TTAGGTGTTTTGTAGTAGTGTAATGGGGCATATTCGTGGGCGGAGTCACCTAGTGCAG	8270 fluorescence intensity (a.u.)

Sequence	binding signal
TATTAGTGGTATATATCCCTATCAGTCATTCTGCTTGCTTCGGAGTCACCTAGTGCAG	9260 fluorescence intensity (a.u.)
CACAGCTTCTTAATTACTCCACCTTAATTAATCGATTAATCGGAGTCACCTAGTGCAG	8680 fluorescence intensity (a.u.)
ATCCCAAACACTCTCGCCTCGTCTCCTCTCACACCACACGCGGAGTCACCTAGTGCAG	10500 fluorescence intensity (a.u.)
CTTCTGCTGCTTCTCTCTCTCTCTCTGTGTCTAGTCTACCCGGAGTCACCTAGTGCAG	9420 fluorescence intensity (a.u.)
CTCACCTACCGCATCTGTGTTCCTTTTGCTTTCTTTCTTTCGGAGTCACCTAGTGCAG	18100 fluorescence intensity (a.u.)
CCTGATCGCCTCCTCCGCCACCGCCGTGTTCGATTCGTCTCGGAGTCACCTAGTGCAG	9670 fluorescence intensity (a.u.)
TCCGTTTCGGAATGTTTGACGCCGTTGACTTTTTATTACACGGAGTCACCTAGTGCAG	25400 fluorescence intensity (a.u.)
GGTGCGGCGGTGGGCGGCATGGAGATGGGGAGAGGAGGCGCGGAGTCACCTAGTGCAG	10600 fluorescence intensity (a.u.)
ATACGAGCCAAAGACCGTTGACAAGCTAGTCAACAGTCATCGGAGTCACCTAGTGCAG	8910 fluorescence intensity (a.u.)
CAAACTTCTAATTTTTCCGTCACATCAAATGTTTGGATATCGGAGTCACCTAGTGCAG	34900 fluorescence intensity (a.u.)
GCGAGAGGGGACTGGGGAGGGGAGGGGCGGCGCTCGCTGGCGGAGTCACCTAGTGCAG	12500 fluorescence intensity (a.u.)
GACCTAGCTCTGCCCTTTCTTTCTGAAATAAATAATGCATCGGAGTCACCTAGTGCAG	8960 fluorescence intensity (a.u.)
TTGGATTGCAGTGGGGCGGACGGCGGTGGGCGGGGCTTCTCGGAGTCACCTAGTGCAG	27600 fluorescence intensity (a.u.)
CTTTCATATATGTGTGTGCTATGATTTGTTTTCTTCCTCACGGAGTCACCTAGTGCAG	11900 fluorescence intensity (a.u.)
GGTCTGGTTTTATCGGTTTATATGTGTGTGTTTTTTTTGTCGGAGTCACCTAGTGCAG	33500 fluorescence intensity (a.u.)
ACCCGTCTCTGTTCATCTCCACATCTTGTCTTCTCGCTGTCGGAGTCACCTAGTGCAG	18100 fluorescence intensity (a.u.)
GTCTTCCCCTAGCGCCGCCGCCTCCACCTCCGCCGCCGTCCGGAGTCACCTAGTGCAG	8700 fluorescence intensity (a.u.)
TATTTCTATATGGACTTTGTTTTTTCTTTTTCTTCTTTTTCGGAGTCACCTAGTGCAG	13100 fluorescence intensity (a.u.)
TAATATTTCTTGCGGTGGGTTGGATTGATATCGATTGTTTCGGAGTCACCTAGTGCAG	17600 fluorescence intensity (a.u.)
AATATTTCATCAGTTTCTAAATTTTTGACGCCGTTGACTTCGGAGTCACCTAGTGCAG	10200 fluorescence intensity (a.u.)
